# Bioassay records: PubChem, National Center for Advancing Translational Sciences (NCATS)
# AmpC detergent – AmpC beta-lactamase inhibition with detergent present; P00811; AmpC hydrolysis of nitrocefin, absorbance 480 nm, 0.01% Triton; Potency, µM (titrated, usually from 114 µM), inactives show at the highest dose activity change, negative = inhibition, most hits filed as inhibitors; hit rate 0.041% among 370,000; AID 485294;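 note: 0% = no-compound wells and -100% = no-enzyme wells; nearly all actives have a fitted effect of over 25% in size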
#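 20 mM phosphate pH 7.0 + 0.01% (detergent screen) or 0.0001% Triton X-100; 5.3 nM AmpC reagent; cpd preinc 15 min RT; nitrocefin (800 uM stock) to start; A480 q20 s × 4 min; Activity was normalised to no-enzyme and no-compound control wells.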
# Giardia FBPA inh – Giardia lamblia aldolase inhibition; hit rate 0.71% among 290,000; Potency, µM (top dose mostly 59.6 µM), without a hit: at the highest dose activity, negative = inhibition, most hits filed as inhibitors; purified Giardia FBPA; AID 2451; note: nearly all actives have a fitted effect of over 55% in size
# Target sequence (A8B2U2 whole entry, looked up): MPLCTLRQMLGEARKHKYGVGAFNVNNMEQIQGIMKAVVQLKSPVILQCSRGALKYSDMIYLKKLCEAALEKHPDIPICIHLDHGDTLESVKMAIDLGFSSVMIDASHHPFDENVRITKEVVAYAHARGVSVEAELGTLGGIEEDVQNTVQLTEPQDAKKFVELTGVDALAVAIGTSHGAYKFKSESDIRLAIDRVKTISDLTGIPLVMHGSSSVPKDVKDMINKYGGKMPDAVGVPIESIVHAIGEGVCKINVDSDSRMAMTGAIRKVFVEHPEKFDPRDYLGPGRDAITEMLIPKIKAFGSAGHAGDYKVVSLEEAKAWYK
#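 40 nM FBPA preincubated 10 min at RT with compound (up to 57.5 uM final), then substrate plus GAPDH/TPI/NAD/arsenate coupling and diaphorase/resazurin added. Fluorescence read after 20 min at RT, 525/598 nm.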
# AmpC no deterg – AmpC beta-lactamase inhibition without detergent; P00811; AmpC nitrocefin hydrolysis, absorbance 480 nm, 0.0001% Triton; Potency, µM (top dose mostly 57.1 µM), for the others: top-dose activity change, negative = inhibition, most hits filed as inhibitors; hit rate 0.52% among 330,000; AID 485341;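 note: plate controls were no compound for no effect and no enzyme for full effect; nearly all actives have a fitted effect of over 20% in size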
#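 20 mM phosphate pH 7.0 + 0.01% (detergent screen) or 0.0001% Triton X-100; 5.3 nM AmpC reagent; cpd preinc 15 min RT; nitrocefin (800 uM stock) to start; A480 q20 s × 4 min; Activity was normalised to no-enzyme and no-compound control wells.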
# Sm TGR block – blocks Schistosoma mansoni thioredoxin glutathione reductase. purified TGR, DTNB reduction, TNB absorbance 405 nm. hit rate 3% among 360,000. Potency, µM (doses to about 114 µM), for the others: top-dose activity change, negative = inhibition, hits mostly inhibitors; note: nearly all actives have a fitted effect of over 60% in size
#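 Kinetic colorimetric format: TGR-catalysed, NADPH-driven DTNB reduction monitored via TNB absorbance. Enzyme dispensed at 20 nM; compound exposure 15 min at room temperature before reaction start.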
# RE007 growth inh – less growth of the S. pombe RE007 Vpr strain; S. pombe RE007 Vpr strain, BacTiter-Glo ATP luminescence, 24 h; AID 651644; hit rate 0.21% among 360,000; Potency, µM (highest dose often 92.2 µM), for the others: at the highest dose activity change, negative = less growth, actives largely listed as inhibitors; active = well fitted falling curve with a large enough effect; inconclusive = small, poorly fitted or top-dose-only effect; inactive = no such curve, though single readings can be large or run the other way; note: nearly all actives have a fitted effect of over 50% in size
#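 Fission yeast RE007 carrying one integrated HIV-1 vpr copy, seeded at OD 0.01 in PMG+AL medium with 23 nL pinned compound. Grown 24 h at 30 degrees; viability read by BacTiter-Glo luminescence after 5 min.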
# * = called active by the depositor; u = inconclusive; x = no result given; [ ] = dose if it differs, or a comment. Only some compounds are listed: those with a hit (about 3.4% of all), similar ones and a draw of the others. Unless noted, calls come from the whole dose curve; as a rule, active = well fitted curve in the direction sought with a large enough effect; inconclusive = small, poorly fitted or top-dose-only effect, or another doubt; inactive = no such curve, though single readings can be large; an effect the other way counts as inactive or inconclusive. Unless noted, % is set by controls: 0 for no effect and ±100 for the full control effect; potency is the fitted concentration of half-maximal effect.
SMILES,AmpC detergent,Giardia FBPA inh,AmpC no deterg,Sm TGR block,RE007 growth inh
Oc1ccc(NC(=S)N=Nc2c(O)[nH]c3ccc(Br)cc23)cc1,1.5%,6.8%,17.8µM*,-9.2%,-6.3%
CC(=O)Cn1c(CN2CCN(C(=O)c3ccco3)CC2)nc2c1c(=O)n(C)c(=O)n2C,4.6%,1.7%,6.3%,-17.2%,7.7%
COc1cccc(-n2c(/C=C/c3ccc(O)c(O)c3)nc3ccccc3c2=O)c1,-2.1%,-26.6%,17.8µM*,10.1%,-3.8%
Cn1c(SCC(=O)N2CCCc3ccccc32)nnc1-c1c[nH]c2ccccc12,-0.3%,1.9%,-32.8%,-1.9%,-8.2%
O=C(/C=C/c1ccco1)NCc1ccc2c(c1)OCO2,-0.7%,-3.0%,-25.3%,14.1µM*,-14.5%
COc1cccc(NC(=O)Cn2c(=O)n(-c3ccc(Cl)cc3)c(=O)c3oc4ccccc4c32)c1,-6.2%,x,x,50.1%,x
Cc1ccc2sc(N(Cc3cccnc3)C(=O)CCOc3ccccc3)nc2c1C,6.6%,x,x,35.5µM*,x
O=C1CN(C(=O)c2cccc(S(=O)(=O)N3CCCC3)c2)c2ccccc2N1,-0.8%,0.8%,-4.0%,-6.1%,4.1%
CN(C)CCCC1Sc2ccccc2Sc2ccccc21 (centres undefined),x,x,x,x,-2.4%
COc1ccc2cc(C(c3nnnn3Cc3ccc(F)cc3)N3CCCCCC3)c(=O)[nH]c2c1 (centres undefined),-0.1%,u,31.0%,15.8µM*,0.1%
COc1ccc(Nc2cc(NCCCO)c([N+](=O)[O-])c3nonc23)cc1,0.7%,2.3%,-1.1%,2.6%,3.4%
COc1cccc(N2CCN(C3CC(=O)N(c4ccc(F)c(Cl)c4)C3=O)CC2)c1 (centres undefined),-1.8%,-16.0%,87.6%,50.1µM*,28.2µM*
CC(=O)c1ccc(S(=O)(=O)N2CCCC(N(C)CCc3ccccn3)C2)cc1 (centres undefined),4.1%,x,31.4%,20µM*,0.0%
COC(=O)c1ccc(Cl)cc1NC(=O)/C=C/c1ccc(C)o1,1.5%,-8.9%,-48.6%,20µM*,8.6%
C/C(CCc1oc2c(Br)cc(Br)cc2c1-c1ccc(C)o1)=N\O,0.2%,-8.6%,-46.1%,15.8µM*,-14.6%
O=C(COC(=O)/C=C/c1ccc(Br)o1)Nc1ccccc1F,-1.6%,3.5%,-30.6%,79.4µM*,x
Nc1nnc2c(n1)CCCC2,-0.8%,u,0.159µM*,31.6µM*,4.1%
O=C(COC(=O)c1ccc(Cl)cc1[N+](=O)[O-])NNC(=O)c1cccs1,-10.5%,x,-21.1%,56.2µM*,1.3%
COc1ccc(S(=O)(=O)Nc2ccncc2)c(C)c1C,-13.9%,4.8%,-12.8%,-1.1%,10.7%
c1ccc(-c2ccc(-n3ccnc3)cc2)cc1,u,-6.4%,-6.7%,-43.5%,28.2µM*
CCOC(=O)N1CCC(NC(=O)c2ccc(CO)c(C(=O)NC3CCN(C(=O)OCC)CC3)c2)CC1,u,-2.1%,13.1%,u,-1.9%
C[C@@H]1C[C@H](O)c2cc(Cl)ccc2N1,-1.8%,-15.6%,-12.7%,39.8µM*,6.2%
Cc1ccccc1N1CCN(CC(=O)Nc2nc(C)c(C(=O)N(C)C)s2)CC1,-0.2%,u,95.7%,-29.0%,-3.7%
COc1ccc(C(Nc2ccccc2)P(=O)(Oc2ccccc2)Oc2ccccc2)cc1 (centres undefined),-3.8%,16.9%,-16.7%,-11.0%,5.6%
COCCCNC(=O)Cn1c(=O)n(-c2ccc(C)c(C)c2)c(=O)c2c3c(sc21)CCCCC3,14.0%,x,x,89.1µM*,x
CCOC(=O)C(C)N1C(=O)S/C(=C/c2cc(C)n(-c3ccccn3)c2C)C1=O (centres undefined),1.2%,-26.8%,89.1%,3.0%,-10.7%
Cc1cc(NC(=O)COC(=O)C2CCCN2C(=O)c2cccs2)no1 (centres undefined),-5.4%,5.8%,-50.4%,8.3%,7.8%
Cc1cc2c(C)ccc(C)c2nc1SCC(=O)c1cccs1,u,-4.4%,0.178µM*,5.2%,2.9%[3.69 µM]
